# Screens: PubChem BioAssay, The Scripps Research Institute Molecular Screening Center
# LYPLA1 counter – LYPLA1 inhibitors, primary screen, counter-screen for PME1 inhibitor project, biochemical, fluorescence polarization, FP-Rh probe ABPP; hit rate 0.16% among 320,000; Acyl-protein thioesterase 1 (Homo sapiens), O75608; inhibition, % at 5.9 µM; recombinant LYPLA1;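 active = inhibition above the mean of all tested compounds plus 3 SD, set per campaign, cut at about 14% in these data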;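 also: inhibitors block serine hydrolase probe labeling of LYPLA1 so polarization falls; 0% = enzyme with DMSO and 100% = wells lacking LYPLA1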
# Target sequence (O75608 whole entry, looked up): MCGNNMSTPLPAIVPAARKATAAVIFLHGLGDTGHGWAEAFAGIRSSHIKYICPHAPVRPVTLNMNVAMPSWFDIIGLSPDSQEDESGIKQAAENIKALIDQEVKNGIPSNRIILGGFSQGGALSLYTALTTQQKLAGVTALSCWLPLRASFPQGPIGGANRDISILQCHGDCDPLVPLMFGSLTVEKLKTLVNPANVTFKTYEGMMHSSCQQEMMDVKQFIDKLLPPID
# GSTO1 counter – inhibitors of recombinant GSTO1, primary screen, counter-screen for RBBP9 inhibitor project, biochemical, fluorescence polarization; inhibition, % at 5.96 µM; Glutathione S-transferase omega-1 (Homo sapiens), P78417; activity-based probe fluorescence polarization; hit rate 1.1% among 300,000;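 active = inhibition above the campaign mean inhibition plus 3 SD, cut at about 35% in these data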;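 also: 0% = GSTO1-1 with DMSO and 100% = wells lacking GSTO1-1 enzyme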
# LYPLA2 counter – LYPLA2 inhibitors, primary screen, counter-screen for PME1 inhibitor project, biochemical, fluorescence polarization, FP-Rh probe ABPP; hit rate 0.38% among 320,000; recombinant LYPLA2; inhibition, % at 5.9 µM; Acyl-protein thioesterase 2 (Homo sapiens), O95372;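 active = inhibition above the screen-wide mean plus 3 SD, limit set per campaign, cut at about 26% in these data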;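 also: 0% = LYPLA2 with DMSO and 100% = wells lacking LYPLA2 enzyme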
# Target sequence (O95372 whole entry, looked up): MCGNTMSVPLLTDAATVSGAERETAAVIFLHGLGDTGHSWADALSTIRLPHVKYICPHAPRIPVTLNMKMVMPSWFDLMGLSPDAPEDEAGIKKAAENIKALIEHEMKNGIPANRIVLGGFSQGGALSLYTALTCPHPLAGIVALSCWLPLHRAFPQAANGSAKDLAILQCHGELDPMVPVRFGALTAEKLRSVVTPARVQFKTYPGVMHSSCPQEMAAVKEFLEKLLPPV
# Fam108B inh – mouse Fam108B serine hydrolase inhibitors, primary screen, counter-screen for RBBP9 inhibitor project, biochemical, fluorescence polarization; recombinant Fam108B, FP-Rh probe fluorescence polarization; inhibition, % at 9.51 µM; hit rate 0.33% among 300,000; AID 1947, 2009;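 active = inhibition above the screen mean inhibition plus 3 SD, computed separately per campaign, cut at about 18% in these data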;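 also: inhibitors lower polarization as less probe binds the enzyme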
# PAD4 FP inh – human PAD4 inhibitors, primary screen, biochemical, fluorescence polarization, 1536-well format; Protein-arginine deiminase type-4 (Homo sapiens), Q9UM07; recombinant PAD4, RCA probe fluorescence polarization; inhibition, % at 6.36 µM; hit rate 0.41% among 330,000;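 active = percent inhibition above a cutoff equal to the mean of all tested compounds plus 3 SD, cut at about 15% in these data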;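 also: 0% = PAD4 with RCA probe and DMSO and 100% = probe without PAD4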
# PME-1 inh – PME-1 inhibitors via competitive probe labeling, primary screen, biochemical, fluorescence polarization, FP-Rh probe, HTS; hit rate 0.53% among 320,000; AID 2130, 2009; recombinant PME-1; Protein phosphatase methylesterase 1 (Homo sapiens), Q9Y570; inhibition, % at 5.9 µM;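 active = inhibition above the campaign mean of all compounds plus 3 SD, cut at about 26% in these data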;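 also: competitive labeling of PME-1 active site by serine hydrolase directed probe; 0% = PME-1 with DMSO and 100% = wells lacking PME-1 enzyme; inhibitors block probe labeling so polarization falls and inhibition rises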
# LYPLA2 confirm – LYPLA2 inhibitors, retest, confirmation, counter-screen for PME1 inhibitor project, biochemical, fluorescence polarization, FP-Rh probe ABPP; shares compounds with LYPLA2 counter; recombinant LYPLA2; inhibition, % at 5.9 µM; hit rate 72% among 1,100;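 active = mean inhibition across replicates above the hit cutoff set in the primary screen, cut at about 26% in these data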;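 also: blocked labeling of the enzyme by serine hydrolase FP-Rh probe lowers polarization; 0% = enzyme with DMSO and 100% = wells lacking LYPLA2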
# LYPLA2 ABPP – LYPLA2 inhibitors in proteome, late-stage follow-up, gel-based competitive ABPP, fluorescence, assay provider; hit rate 30% among 150; inhibition, % at 20 µM; rhLYPLA2 in mouse brain proteome, gel ABPP FP-Rh; shares compounds with LYPLA2 counter;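 active = inhibition of LYPLA2 enzyme probe labeling above about 50%, limit read from the data; inactive = inhibition below that limit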;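 also: loss of FP-Rh probe labeling of the LYPLA2 gel band measured as band density; 0% = DMSO only control band and 100% = blank gel background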
# An asterisk follows results filed as active; / = not tested or not shown. Compounds with a hit are over-represented: about 1.8% of the library has one in this group of screens.
SMILES,LYPLA1 counter,GSTO1 counter,LYPLA2 counter,Fam108B inh,PAD4 FP inh,PME-1 inh,LYPLA2 confirm,others
CN(CC(=O)Nc1ccc(F)c(F)c1F)C(=O)C1CCC1,-1,3,-5,2,-3,2,/,
COc1ccc(NC(=O)COC(=O)c2ccc(-n3cnnn3)cc2)c([N+](=O)[O-])c1,-4,/,-7,/,-1,-14,/,
NC(=O)C1(N2CCCCC2)CCN(C(=O)CSc2nc3ccccc3s2)CC1,4,2,32*,4,3,4,31*,
O=C(NCC1CCN(c2ccc(S(=O)(=O)N3CCOCC3)cc2)CC1)c1ccc(Cl)cc1,1,2,81*,3,1,1,76*,LYPLA2 ABPP=59*
O=C(c1ccc(F)cc1)C1CCN(CCn2c(=O)[nH]c3ccccc3c2=O)CC1,8,4,33*,4,-2,0,36*,
CCCCN(C1CCS(=O)(=O)C1)S(=O)(=O)c1cc(C)ccc1C (stereo not given),1,-11,0,-3,-4,2,/,
CC(=O)Nc1ccc(NC(=O)Oc2ccccc2)cc1,1,7,5,1,4,-2,/,
COc1ccc(-c2ccc(=O)n(Cc3ccc([N+](=O)[O-])cc3)n2)cc1,-3,-7,29*,0,0,0,30*,
Cc1ccc(C(CNC(=O)C(=O)Nc2ccc3c(c2)OCCO3)N2CCN(C)CC2)cc1 (stereo not given),-4,6,44*,-1,-6,-3,0,
O=C(/C=C/c1ccc(F)cc1)NCC1(c2ccccc2)CCOCC1,-1,0,7,-1,-3,2,/,
COc1ccc(/C=C2\Sc3ccc(C(=O)NCc4cccnc4)cc3N(C)C2=O)cc1OC,7,-24,28*,0,-1,-2,13,
COc1ccc(CC(=O)Nc2cccc(-c3nnc(-c4cccc(C)c4)o3)c2)cc1OC,-36,-45,-52,-31,-3,-51,/,
CCN1C(=O)CC(C(=O)Nc2ccc(F)cc2)SC1=Nc1cccc(OC)c1 (stereo not given),2,-1,29*,-5,1,-6,8,
O=C(NCC1CCN(c2ccc(S(=O)(=O)N3CCOCC3)cc2)CC1)c1cccc(Cl)c1,1,3,32*,0,-1,2,31*,
CC1CCC2C(=O)N(c3ccc(C(=O)Oc4cccc5cccnc45)cc3)C(=O)C2C1 (stereo not given),1,-2,4,2,-6,-1,/,
O=C(CCc1nc(-c2ccccc2F)no1)NC1CCCCC1,0,2,-4,2,4,2,/,
O=c1c2ccccc2c(-c2ccccc2)nn1Cc1ccc(Cl)cc1,2,-2,-7,1,-2,5,/,
Cc1cc(=O)oc2c(C)c(OC(C)C(=O)Nc3ccc(N4CCC(C)CC4)cc3)ccc12 (stereo not given),2,-1,6,6,-2,1,/,
COc1ccc2c(Cn3cnc4cc([N+](=O)[O-])ccc4c3=O)cc(=O)oc2c1,11,10,31*,3,-8,3,22,
C#CCOCCOCCOCCNc1nc(N2CCN(C(=O)CCCCCCCCCCNC(=O)Cn3cc(CCCCCN)nn3)CC2)nc(N2CCN(C(=O)CCCCCCCCCCNC(=O)[C@H]([C@@H](C)CC)n3cc(CCCCCN)nn3)CC2)n1,3,0,31*,-4,6,-4,23,
COc1ccc(NC(=O)COc2nsnc2N2CCOCC2)cc1,-4,6,2,2,-8,0,/,
CCCCOC(=O)c1ccc(NC(=O)C(=O)NCc2ccncc2)cc1,3,2,35*,0,1,1,31*,
COC(=O)[C@H](Cc1ccccc1)NC(=O)N1Cc2ccccc2C[C@H]1C(=O)OC,1,2,-2,-2,-5,-1,/,
C/C(=C\C(=O)c1ccc(Cl)cc1)Nc1ccc(N2CCOCC2)cc1,1,4,-1,-1,-9,1,/,
O=[N+]([O-])c1ccccc1-c1nc(-c2ccc(Br)o2)no1,0,0,32*,-1,-6,3,29*,
SMILES,LYPLA1 counter,GSTO1 counter,LYPLA2 counter,Fam108B inh,PAD4 FP inh,PME-1 inh,LYPLA2 confirm,others
O=C1CCCC(=O)N1c1ccc(N2CCN(c3ccc([N+](=O)[O-])cc3)CC2)c([N+](=O)[O-])c1,9,-5,43*,0,-1,6,43*,
O=C(NCCCn1cccn1)C1CCC(=O)N(CCc2ccccc2)C1 (stereo not given),3,5,0,3,-4,1,/,
COc1ccc2c(c1)O[C@H](c1ccc3c(c1)OCO3)[C@@H](O)C2=O,2,7,64*,0,-6,6,58*,LYPLA2 ABPP=45
COC(=O)C1C(O)=C(C=Nc2ccccc2)C(=O)CC1(C)C (stereo not given),-2,1,4,-5,-2,-6,/,
CCn1c(=O)cc(OCC(=O)N2CCN(c3cccc(C(F)(F)F)c3)CC2)c2ccccc21,7,3,51*,0,4,3,47*,
Cc1ccc(S(=O)(=O)Nc2cccc(-n3cnnn3)c2)cc1C(=O)O,1,2,33*,1,-3,14,1,
O=C(COc1ccc(Cl)cc1)Nc1ccc(C(=O)O)cc1NC(=O)COc1ccc(Cl)cc1,-12,-12,-5,-4,-4,-3,/,
O=C1CCCC2=C1Sc1ccc(Cl)cc1N2,0,6,5,2,-1,10,/,
O=C1c2ccc(Oc3ccc4c(c3)C(=O)N(CCCO)C4=O)cc2C(=O)N1CCCO,4,-9,29*,2,-2,-3,15,
COc1ccc(N(C(=O)c2ccco2)C(C(=O)NC2CCCCC2)c2cccs2)cc1OC (stereo not given),3,0,1,2,-5,1,/,
